High-throughput results as filed in PubChem BioAssay.
An excerpt weighted towards active compounds, which were near 21% of everything screened.
Pf growth 48h: P. falciparum growth inhibition at 48 hours (one generation) | P. falciparum luciferase growth in erythrocytes, 48 h | Potency, µM (series often up to 28.7 µM), actives largely listed as inhibitors | 5.9% of 310,000 active | AID 504832
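Here the parasites carry a stable luciferase gene and grow inside erythrocytes in Albumax-based RPMI medium with compound for one erythrocytic cycle. Activity is scored as loss of luminescent signal.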
Shiga toxin inh: Shiga toxin inhibition; Vero cells, Shiga toxin protein synthesis inhibition reporter; inhibition, % at 38.7 µM; 9.2% of 290,000 active; AID 2315; in the data active means inhibition mostly above about 28%, no sharp cut-off; inactive means mostly below about 43%
CHX counter: counter-screen hit for Shiga toxin inhibitors, cycloheximide | cell reporter, cycloheximide protein synthesis inhibition counterscreen | max response, % | 12% of 300,000 active; in the data active means max response mostly above about 13%, no sharp cut-off; inactive means mostly below about 14%; further: read at 38.3 µM for the half of the compounds with a filed dose
Pf growth 96h: P. falciparum growth inhibition at 96 hours | P. falciparum luciferase reporter growth, 96 h | Potency, µM (top dose mostly 28.7 µM), hits mostly inhibitors | 6.9% of 320,000 active | AID 504834
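Erythrocytes infected with luciferase-expressing P. falciparum were dispensed at 2% hematocrit and 0.05% parasitemia (final), then incubated with compounds 96 hours at 37 C in 5% CO2. Luminescence after detection reagent addition reported growth.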
Sm TGR inh: blocks Schistosoma mansoni thioredoxin glutathione reductase. 3% of 360,000 active. Potency, µM (series often up to 114 µM), hits mostly inhibitors. purified TGR, DTNB reduction, TNB absorbance 405 nm. AID 485364. Q962Y6; further: nearly all actives have a fitted effect of over 60% in size
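Kinetic colorimetric format: TGR-catalysed, NADPH-driven DTNB reduction monitored via TNB absorbance. Enzyme dispensed at 20 nM; compound exposure 15 min at room temperature before reaction start.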
NS1 inh: inhibitors of influenza NS1 protein function | Potency, µM (doses to about 46.1 µM) | 0.4% of 270,000 active | AID 2326; calls by dose curve; further: actives are rising curves; nearly all actives have a fitted effect of over 50% in size
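S. cerevisiae expressing influenza A NS1, grown in glucose, washed, then diluted 1:100 into pH 6.0 -URA galactose medium with 23 nl compound. Growth recovery read as OD600; NS1-free strain serves as control.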
Numbers stand for hits; – = inactive; ? = inconclusive; · = not tested or not shown. Unless noted, the call rests on the fitted dose curve; in most records, active means well fitted curve in the direction sought with a large enough effect; inconclusive means small, poorly fitted or top-dose-only effect, or another doubt; inactive means no such curve, though single readings can be large; an effect the other way counts as inactive or inconclusive.

SMILES | Pf growth 48h | Shiga toxin inh | CHX counter | Pf growth 96h | Sm TGR inh | NS1 inh
CCCCCN(C(=O)CSc1n[nH]c(-c2ccc(C)cc2)n1)c1c(N)n(CCCC)c(=O)[nH]c1=O | – | · | · | ? | – | ·
O=[N+]([O-])c1ccc(-c2nc(=S)c3c(o2)CCCC3)cc1 | – | – | 12.4 | – | ? | –
COc1ccc(-c2onc(C)c2-c2cnn(-c3ccccc3)c2)c(O)c1 | 11.7µM | – | – | – | – | ·
C#CCSc1ncc(-c2ccccc2)cn1 | – | 76.6 | 43.6 | – | – | ·
CCc1ccc2c(c1)-c1ccccc1S(=O)(=O)N2CC(=O)N1CCCCC1 | · | · | · | · | – | ·
C/C(CC(=O)NCc1ccco1)=N\NC(=O)COc1ccc(C)cc1 | – | – | – | – | – | –
N#CCOc1ccccc1/C=C/c1nc2ccccc2c(=O)[nH]1 | – | 83.2 | 29.6 | – | – | –
C=CCSc1ncc(-c2ccccc2)cn1 | ? | 62.8 | 35.2 | – | – | ·
Cc1n(CC(=O)c2ccc(F)cc2)c2ccccc2[n+]1C | 3.7µM | – | – | ? | – | ·
Cc1ccc(C)c(N2CCN(CCCNC(=O)Cn3c(-c4cccs4)cc4ccccc43)CC2)c1 | · | · | · | · | – | ·
COc1ccc(-c2csc(N3C(=O)CNC3=S)n2)cc1 | – | 140 | 93 | ? | – | –
C/C(=N\NC1=NCCN1)c1ccc(Cl)cc1 | ? | – | – | 2.33µM | – | –
COc1cc(Cl)ccc1OCc1cc(C(=O)NC(C)Cc2cccnc2)no1 (stereo unspecified) | – | 53 | 48 | – | – | –
COc1ccc(NC(=O)Nc2ccccn2)cc1OC | – | 62 | 34 | – | – | –
Cc1nc2c(C)cccn2c1/C(O)=C1\C(=O)C(=O)N(CCN(C)C)C1c1ccco1 (stereo unspecified) | – | – | – | – | – | –
COc1ccc2c(c1)Sc1ccccc1N2CCN(C)C | ? | – | – | – | – | –
CCOC(=O)CC(NC(=O)c1cccc2c1C(=O)N(Cc1cccnc1)C2)c1ccc(OCC)c(OC)c1 (stereo unspecified) | ? | – | – | – | – | ·
C=CCn1c(-c2ccc(Cl)cc2)c[nH]c1=S | – | – | – | – | – | –
CCOC(=O)c1c(C)n(Cc2ccccc2)c2ccc(OCC(O)Cn3nc(C)cc3C)cc12 (stereo unspecified) | 11.7µM | – | – | – | – | –
Cc1c(C(=O)N2CCc3ccccc32)oc2c1C(=O)CC(C)(C)C2 | – | 69 | 32 | – | ? | –
Cc1cccc(CCN2C(N(C)C)=NC[C@@H]2C)c1 | – | · | · | – | – | ·
COc1ccc(OCc2cc(C(=O)NCC3CCOCC3)no2)c(Cl)c1 | – | 54 | 51 | ? | – | –
COc1ccc(-c2cc(C(=O)Nc3ccccc3SC)no2)cc1 | – | – | – | – | – | –
COCCNC(=O)Cn1cc(/C=C(\C#N)C(=O)NC2CCCC2)c2ccccc21 | – | · | – | 10.4µM | – | –
COc1ccc(NC(=O)C2CCN(C(=O)c3ccc(OC)cc3)CC2)cc1 | · | – | – | ? | – | –
SMILES | Pf growth 48h | Shiga toxin inh | CHX counter | Pf growth 96h | Sm TGR inh | NS1 inh
Cc1cc(C)c(S(=O)(=O)N2CCN(C(=O)CN3C(=O)NC4(CCCC4)C3=O)CC2)c(C)c1 | – | – | – | – | – | –
O=C(O)c1ccc(C(=O)Nc2cccc3cccnc23)cc1 | · | – | – | · | · | ·
CN1CCC(=NNC(=O)C(=O)Nc2ccc(F)cc2)CC1 | – | 74.1 | 37.8 | – | – | –
O=C(NCc1ccccn1)Nc1cccc([N+](=O)[O-])c1 | – | – | – | ? | – | –
CN1CCN(Cc2ccc(OCc3ccccc3)cc2)CC1 | – | 94.3 | 26.8 | ? | – | –
CNc1cc(N2CCCC2)ccc1[N+](=O)[O-] | – | – | – | – | – | –
CCN(CC)c1ccc(Nc2nc(-c3cccnc3)cs2)cc1 | ? | 118 | 36 | ? | – | –
N#CCC(=O)Nc1ccc(C(=O)OCc2ccccc2Oc2ccccc2)cc1 | 10.4µM | – | – | ? | – | –
CCCCOc1c(Br)cc(CNCCCN2CCOCC2)cc1OC | 13µM | – | – | 10µM | – | –
Cc1ccc2c(c1)C1CN(C)CCC1N2C(=O)Nc1cccc(Cl)c1 (stereo unspecified) | ? | – | – | ? | – | –
c1ccc(CSc2nnc(-c3ccco3)n2Cc2ccco2)cc1 | ? | – | 37.5 | ? | 44.7µM | –
CC1(c2ccc(OC(F)F)cc2)NC(=O)N(CC(=O)Nc2ccc(F)cc2)C1=O (stereo unspecified) | – | – | – | – | – | –
COc1cc(C2NC(=O)NC(C)=C2C(=O)OCC2CCCO2)cc(OC)c1OC (stereo unspecified) | – | – | – | – | – | –
Cc1ccc(NC(=O)CSc2nc3c(oc4ccccc43)c(=O)n2-c2ccc(F)cc2)c(C)c1 | · | · | · | · | – | ·
C/C(=N\NC(=O)c1ccncc1)c1ccc(NC(=O)c2ccc(Cl)cc2)cc1 | – | 97 | 57 | – | – | –
CCCc1cc(C(=O)Nc2sc(C)c(CC)c2C#N)no1 | – | – | 13 | – | – | –
CCC(C)NC(=O)c1ccc2c(Cl)c3c(nc2c1)CCC3 (stereo unspecified) | – | 53 | 28 | – | – | –
COc1ccc(-c2nc(CSCC(=O)N3CCN(c4ccccc4F)CC3)c(C)o2)cc1 | · | · | · | · | – | ·
Cc1ccc(/C=[N+](\[O-])c2ccc(N(C)C)cc2)c2nsnc12 | – | 84.9 | 33.6 | – | 28.2µM | ·
O=C(NCc1cc(Br)cc(Br)c1OC(=O)c1ccccc1[N+](=O)[O-])c1ccccc1 | – | – | – | 5.2µM | – | ?
OCCC1CN(Cc2nc3ccccc3s2)CCN1C1CCCC1 (stereo unspecified) | – | – | – | ? | – | –
CCOc1ccccc1-c1nc(CN2CCCN(C(=O)c3ccco3)CC2)c(C)o1 | ? | – | – | – | – | –
COc1ccc(OC)c(C(C)NC(=O)Cn2c(=O)cc(C)c3c(C)nn(-c4ccc(C)cc4)c32)c1 (stereo unspecified) | · | · | · | · | – | ·
O=C(O)CNCCc1ccccc1 | · | · | · | · | · | –
O=C(NCc1ccncc1)C(=O)N/N=C/c1cccnc1 | – | – | – | – | – | –
CCn1c(CC(=O)Nc2cccc(Cl)c2Cl)nnc1SCCOc1ccc(OC)cc1 | · | – | – | ? | – | –
